Measurements from ChEMBL document CHEMBL4513216, “Probing the Open Global Health Chemical Diversity Library for Multistage-Active Starting Points for Next-Generation Antimalarials” (ACS Infect Dis, 2020).
The whole screen tested about 69,000 compounds, of which about 8,600 (12%) showed an effect of 50% or more. Only a selection was taken, and strong results are over-represented in it overall.

Tested on: Plasmodium berghei
Test: Screen against P. berghei liver stage (PbLuc), transformed with Luciferase, at 10uM
Assay type: functional, HepG2
Conditions: tested at 10 uM

SMILES | INHIBITION [%]
COc1cc(Cl)ccc1CNC(=O)N(C)C(C)CS(C)(=O)=O (stereo not given) | 61
CC1CCN(C(=O)[C@H]2C[C@@H]3CCN(CC4CCOCC4)C[C@H]3O2)CC1 | -7.24
c1cc(CN2CCC(c3ccnc4nccn34)C2)ccn1 (stereo not given) | 35.7
OC(CN(Cc1ccccc1)Cc1cccnc1)c1cccs1 (stereo not given) | 57.2
COc1ccccc1-c1nc(C(=O)N2CCOCC2)n2ccncc12 | 32.5
c1csc(CN2CCc3nc(N4CCOCC4)nc(NC4CC4)c3C2)n1 | 57.1
Cc1ccccc1OCCN(C)Cc1noc(CC(C)C)n1 | 33.7
O=C(NCc1ccco1)[C@@H]1COC[C@H]2CN(c3ncc(F)cn3)C[C@H]21 | 3.88
c1cnc(N2C[C@H]3CCN(c4cccnc4)C[C@H]3C2)nc1 | -0.113
CCCc1noc(CN2CCCCC2Cn2cncn2)n1 (stereo not given) | 27.2
Cc1nc(C)n(C2CCCN(C(=O)c3ccc4[nH]nnc4c3)C2)n1 (stereo not given) | 21.9
O=C1CCC2(CCN(Cc3ccc(F)cc3)CC2)N1CCN1CCCC1 | -22.1
COc1ccc(CC(=O)NC2(C#N)CCOCC2)c(Cl)c1 | -8.4
CN(C)c1ccc(C(=O)Nc2cn[nH]c2)cc1 | 4.885
CNC(=O)c1cc2c(nc1NCC1CC1)CCNCC2 | 9.72
CCn1cnnc1CNC(=O)N1CCC(CN2CCOCC2)CC1 | -11.4
CCCc1nc(N2CCN(Cc3ccccn3)CC2)c2cnn(C)c2n1 | 27.6
O=C(c1ccc(Sc2ccccn2)cc1)N1CCCSCC1 | -1.3
CCC(=O)Nc1cccc(OCC(=O)N(C)Cc2nc(C)c[nH]2)c1 | 3.82
C[C@H]1C[C@@H]2CCN(Cc3nccs3)C[C@H]2O1 | 20.1
CS(=O)(=O)N1CCOCC2(CCN(C(=O)c3ccncc3)CC2)C1 | 19.5
Cn1ccnc1CN1CCCC1c1noc(C2CC2)n1 (stereo not given) | 7.64

SMILES | INHIBITION [%]
COc1ccc(CN2CCc3nc(C4CCCCN4C)ncc3C2)cc1 (stereo not given) | 42.6
CCN1CCC2(CC1)NC(=O)c1cc(Br)ccc1-n1nnnc12 | 33.3
O=C1[C@H]2CN(Cc3ccncc3)C[C@H]2CN1c1ccsc1 | 15.9
O=C(c1ccc2ccc(N3CCN(CC4CC4)CC3)n2c1)N1CCCO1 | 40.8
COCCC(=O)N1CC2(CCN(Cc3ccncc3)CC2)C1 | 47.4
Nc1cc(N2CCOCC(Cc3ccc4[nH]ccc4c3)C2)ncn1 (stereo not given) | 66.5
COc1ccc(OC)c(CNC2CCCN(c3cccnn3)C2)c1 (stereo not given) | 30.5
CCCC1CN(CCOc2ccccc2)C(=O)c2cccnc2O1 (stereo not given) | 44.2
Cc1ccc(S(=O)(=O)n2ccc(C(=O)NCC(F)(F)F)c2)cc1 | 53.8
CCS(=O)(=O)N1CCC(c2nc(C)c(C)c(N3CCCC3)n2)CC1 | 22.35
Cc1nocc1C(=O)N1CCc2c(CN(C)C)nn(C)c2C1 | -1.12
CSC(C)C(=O)N(C)C1CCN(c2ccc(Cl)cc2)CC1 (stereo not given) | 35.5
Cc1cccc2c(CCNC(=O)[C@H](N)c3ccccc3)c[nH]c12 | 61.1
CCc1nc(C2CCCN2Cc2cnc(C)cn2)no1 (stereo not given) | -4.94
CCc1nnc(CN2CCCC(Cn3nc(C)nc3C)C2)o1 (stereo not given) | 44.9
CCc1nc(-c2cncnc2C2CCCNC2)no1 (stereo not given) | 20.25
CSCCN1CCN(c2nc(N)ncc2C)CC1 | 19.4
COCc1cccc(CNCc2c(C)nn(C)c2N2CCOCC2)c1 | 27.4
CC(=O)Nc1nc(C(=O)Nc2ccc(F)cc2)cs1 | 31.1
Cc1ccc(CN2CCOC(c3cnccn3)C2)s1 (stereo not given) | 16.82
O=C([C@H]1CCCO1)N1CCN(CCn2cccn2)c2ncccc2C1 | 30.3
CCC1C=CCN1C(=O)c1cc(COc2ccccc2OC)[nH]n1 (stereo not given) | -2.39

SMILES | INHIBITION [%]
O=C(c1ccsc1)N1C[C@@H]2CCN(C(=O)c3cscn3)[C@@H]2C1 | 27.5
CC(C)Oc1cccc2c1c(NC(=O)CN(C)C)nn2CC(F)(F)F | 7.77
Cn1ncc2c(N3CCCC(C)(O)C3)nc(-c3cccnc3)nc21 (stereo not given) | 23.5
Cc1nc2cc(O)nn2c(C)c1CCC(=O)N(C)Cc1cscn1 | -16.6
FC1(F)CCN(Cc2cccnc2)CC12CCN(c1ccccc1)C2 (stereo not given) | 92.8
Cc1cc(CNc2nccc(N)n2)c2[nH]c(C)c(C)c2c1 | 66.9
CN(Cc1ccc(F)c(F)c1)C(=O)CCc1nc(-c2nnc[nH]2)no1 | 55.4
CC(C)N(C)Cc1nnc2n1CCN(S(=O)(=O)C1CC1)CC2 | 29
CN(C)Cc1cc(=O)n2c(n1)CN(C(=O)Cc1ccsc1)CCC2 | 33.5
CCCc1nc(C)cc(N2CCNC(C(=O)NC3CC3)C2)n1 (stereo not given) | 47.1
Cn1cc(N2CC3(COCCN(Cc4ccccn4)C3)OCC2=O)cn1 (stereo not given) | -8.54
CC(C)Cn1cnc2ccc(NC(=O)CCCn3cccn3)cc2c1=O | 13.2
O=C(c1ccc[nH]1)N1CCc2nnc(Cn3cccc3)n2CC1 | -6.25
CN1CCC(CN(C)S(=O)(=O)CC2CCCCC2)CC1 | 72.3
CCn1cc2c(n1)CN(C(=O)c1ccncc1)CC2COCC1CC1 (stereo not given) | -30.1
COc1cccc(-c2noc(C3CCN(CC(N)=O)C3)n2)c1 (stereo not given) | 41.2
CC(NCCn1cccn1)c1ccc(F)cc1F (stereo not given) | 16.8
Cc1ccc(N(Cc2ccco2)C(=O)Cc2cc(=O)n(C)[nH]2)cc1 | 39.5
COc1ccc(Br)cc1SCCC(N)=O | 16.1
Cc1nc(Nc2nccs2)cc(C2CN(C(C)C)C2)n1 | -17.9
CCN1CCC(CC(=O)N2CCc3sc(C(=O)N(C)C)cc3C2)CC1 | 64
CCN(Cc1ccc2c(c1)OCCO2)C(=O)NCc1nncn1CC | 11.4

SMILES | INHIBITION [%]
COc1ncnc2c1CCN(C(=O)NCc1cccnc1)CC2 | -18.2
Cc1nn(C)c(C)c1S(=O)(=O)N(C)Cc1nn(C)c(Cl)c1Cl | 54.5
COc1ncccc1CN1C[C@@H]2C[C@@H](C(=O)NCC3CC3)N(C)[C@@H]2C1 | 27.2
O=C([C@H]1CCCO1)N1CCC2(CCCN(CCOc3ccccc3)C2)C1 (stereo not given in full) | 12.4
COCc1ncc(CN2CCC(Oc3ccccc3OC)CC2)cn1 | -20.6
N#CCc1ccc(NC(=O)Cn2cc(I)cn2)cc1 | 36.6
CC(C)NC(=O)N1CCN(C(=O)C2CCOCC2)CC2(CNC(=O)C2)C1 (stereo not given) | 1.9
Nc1nc(CCNc2ncnc3c2CCN(C(=O)C2CC2)C3)cs1 | -66.7
CS(=O)(=O)NC1CCc2c(ccc(=O)n2CC2CC2)C1 (stereo not given) | 31.3
COc1cc(N2CCCn3cnc(COC(C)C)c3C2)ncn1 | 48.2
C1CC(CN2CC[C@@H]3O[C@@H](c4nnc(C5CC5)o4)C[C@H]3C2)CCO1 | 14.5
Cc1nc(N(C)C)nc(NCCc2ccccn2)c1C | -43.6
COc1ccccc1NC(=O)NCCCC(=O)Nc1cn[nH]c1 | -12.1
CNC(=O)NC(=O)CN1CCN(CC2CC2)c2ccccc21 | 46.4
CN(Cc1nnnn1C1CC1)CC1COc2ccccc2O1 (stereo not given) | 17.5
CNC(=O)c1ccc(-c2ccc(CNC(=O)COC)cc2)nc1C | 10.9
Cc1ccccc1OC(C(=O)N1CCC2(CC1)CN(C)C(=O)O2)C(C)C (stereo not given) | 41.5
O=C(c1cc(F)cc(F)c1)N1CCC2(CC1)CC2 | 73.2
Cc1ocnc1CNC(=O)Nc1ccc(N2CCOC(C)C2)cc1 (stereo not given) | 25.8
CCOCCn1c(=O)[nH]c2cc(C(=O)N(C)CCc3cn[nH]c3)ccc21 | 50.1
CC(C)CCNC(=O)c1ccc2c(=O)n(-c3ccccc3)cnc2c1 | 1.8
CN1CCN(C(=O)[C@@H]2CN(C)C[C@]23COc2ccc(F)cc2C3=O)CC1 | 24.2

SMILES | INHIBITION [%]
Cn1cncc1CN1CC[C@](C)(O)[C@@H](Oc2cccc(F)c2)C1 | 21.9
CCn1ncc2c1C(COCC1CC1)N(Cc1c(C)noc1C)CC2 (stereo not given) | 47.5
CCCNC(=O)CSCc1ccc(S(=O)(=O)N(C)C)o1 | 53.7
Cc1cnn(CCNCc2ccccc2C#N)c1 | 51
c1ncc2c(n1)CN(c1ncnc3[nH]ccc13)CC2 | 32.7
CN(Cc1ccc(C#N)cc1)C(=O)c1ccn(C)c(=O)c1 | 33.4
CCN(CC)c1nc(Nc2cccc(C(C)O)c2)nc2ccccc12 (stereo not given) | 87.2
CC(C)CCN1C[C@@H]2C[C@H](C(=O)Nc3ccccc3)[C@H](C1)O2 | 33
O=c1c2sccc2nc2n1CCN(Cc1ccc(F)c(F)c1)CC2 | 31.6
Cn1cnc2c1CCN(Cc1c(Cl)ccc3cccnc13)C2 | -20.8
CNC(=O)c1n[nH]c2c1C(c1cccc3c1OC(C)(C)C3)CC(=O)N2 (stereo not given) | 50.1
COCCC(=O)N1CCC2(CCCN2Cc2cccc(Cl)c2)C1 (stereo not given) | 47.9
COc1coc(CN2CCCC(CCc3ccc(F)c(F)c3)C2)cc1=O (stereo not given) | 63.6
NC(=O)[C@H]1CCCN1C(=O)c1csc(-c2ccc(C(F)(F)F)cc2)n1 | -2.25
O=C(O)[C@]12CCCN(C3CCOC3)C[C@H]1CN(c1nncs1)C2 (stereo not given in full) | 4.98
Cn1ccc(C(=O)N2CCC(c3cc(CCO)n(C)n3)C2)n1 (stereo not given) | -3.94
Cc1cc(C(=O)Nc2n[nH]c(C3CC3)n2)c2c(C)noc2n1 | 6.83
Cc1cc(C)nc(N2CCC(c3ccnc(N(C)C)n3)CC2)n1 | 75.9
CC(C)c1noc(CN(Cc2cccnc2)C2CN3CCC2CC3)n1 (stereo not given) | 77.5
Cn1nccc1C(=O)N1CCC2(CC1)COC(COc1ccccn1)C2 (stereo not given) | 8.64
Cc1cnn(C2CN(CC(=O)NCCc3cccs3)C2)c1 | 45.7
CC(=O)Nc1nc(C(=O)N2CCCC(n3cncn3)C2)cs1 (stereo not given) | 67.6
